Measured potencies and affinities stand elsewhere. Activity calls are given as the source filed them. No rule for the calls is given here.

Data on two compounds can be found in PubChem BioAssay AID485288 (Southern Research Specialized Biocontainment Screening …, 2010).

The target in the experiment is Large T antigen (Simian virus 40) (UniProt P03070). Description: inhibition of TAg ATP hydrolysis – biochemical, ADP-Hunter detection, purified TAg, synthesized compounds, set 3, SAR follow-up (AID 485288).
Sequence of Large T antigen (Simian virus 40) (P03070 whole entry, looked up): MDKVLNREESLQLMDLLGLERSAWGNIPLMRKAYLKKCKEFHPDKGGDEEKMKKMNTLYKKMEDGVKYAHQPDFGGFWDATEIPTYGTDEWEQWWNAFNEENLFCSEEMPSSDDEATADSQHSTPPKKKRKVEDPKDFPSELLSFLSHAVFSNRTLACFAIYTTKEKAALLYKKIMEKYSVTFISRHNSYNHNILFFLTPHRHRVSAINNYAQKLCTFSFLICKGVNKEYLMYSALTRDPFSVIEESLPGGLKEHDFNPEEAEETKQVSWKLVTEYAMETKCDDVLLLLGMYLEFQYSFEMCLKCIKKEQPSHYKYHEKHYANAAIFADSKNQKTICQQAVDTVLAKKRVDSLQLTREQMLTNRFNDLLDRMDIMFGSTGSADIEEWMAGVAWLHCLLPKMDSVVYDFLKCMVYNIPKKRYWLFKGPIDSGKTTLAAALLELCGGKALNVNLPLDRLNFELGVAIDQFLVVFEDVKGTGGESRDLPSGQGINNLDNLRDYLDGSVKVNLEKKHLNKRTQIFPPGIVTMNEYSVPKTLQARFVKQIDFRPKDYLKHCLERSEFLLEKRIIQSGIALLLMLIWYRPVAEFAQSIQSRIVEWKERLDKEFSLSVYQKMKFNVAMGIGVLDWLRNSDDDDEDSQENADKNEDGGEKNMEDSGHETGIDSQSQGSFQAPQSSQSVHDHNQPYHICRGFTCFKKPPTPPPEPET

Take `CC(C)(c1ccccc1)c1ccc(O)cc1`: the compound was called inactive.
With `Cc1cc(C(C)(C)c2ccc(O)c(C)c2)ccc1O`, the outcome was inactive.
